# ST2 inh: blocks human ST2 binding to IL-33 | Q01638 | AlphaLISA ST2-Fc/biotin-IL-33 interaction, 1 h | inhibition, % for hits at 17 µM | hit rate 2.3% among 78,000 | AID 1259354; in the data active = inhibition above about 30%
# Target sequence (Q01638 whole entry, looked up): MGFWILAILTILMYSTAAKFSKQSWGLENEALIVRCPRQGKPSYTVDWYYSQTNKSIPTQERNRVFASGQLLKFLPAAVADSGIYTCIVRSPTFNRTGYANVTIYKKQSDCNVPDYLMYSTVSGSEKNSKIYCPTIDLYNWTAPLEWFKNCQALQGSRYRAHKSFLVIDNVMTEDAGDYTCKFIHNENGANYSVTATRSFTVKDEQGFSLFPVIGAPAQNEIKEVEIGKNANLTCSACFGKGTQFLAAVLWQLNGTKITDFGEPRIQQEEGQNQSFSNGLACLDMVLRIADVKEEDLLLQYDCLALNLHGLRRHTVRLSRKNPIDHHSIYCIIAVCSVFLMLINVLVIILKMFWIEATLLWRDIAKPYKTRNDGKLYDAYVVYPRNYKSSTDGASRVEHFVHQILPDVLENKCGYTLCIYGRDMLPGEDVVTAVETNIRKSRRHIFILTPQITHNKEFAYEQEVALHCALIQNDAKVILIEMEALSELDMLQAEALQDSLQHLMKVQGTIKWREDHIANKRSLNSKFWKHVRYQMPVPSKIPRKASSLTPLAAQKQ
# Numbers without * were called inactive; i = inactive; ! = not confirmed by another sample. The entries come from a sample that favours hits as a whole.
SMILES,ST2 inh
COc1ccc(CCNC(=O)CC(c2ccccc2)c2ccccc2)cc1OC,i
O=C(Cn1cnc2scc(-c3ccccc3)c2c1=O)c1ccc(Cl)c(Cl)c1,i
Cc1nn(CCCC(=O)Nc2cc(C(F)(F)F)ccc2Cl)c(C)c1[N+](=O)[O-],i
Cc1ccc2nsnc2c1S(=O)(=O)N1C[C@H]2CC=CC[C@H]2C1,i
Cc1ccc(C)c(OCCN2CC(C(=O)O)CC2=O)c1 (stereo not drawn),i
O=C(Nc1ccc(Cl)cc1Cl)C1CCCCC1,i
COCC(C)NC(=O)c1cnn2c1NC(c1ccccc1)CC2C(F)(F)F (stereo not drawn),i
COc1ccc(OCc2nc(C#N)c(N3CCCC3)o2)cc1,49%*
Cc1ccc(NCC(O)Cn2c(C)c(C)c3ccccc32)cc1C (stereo not drawn),i
Cc1nn(-c2ccccc2)c2sc(C(=O)NCCCO)cc12,i
Cc1cc(C)n(CC(O)Cn2c(C)c(C)c3ccccc32)n1 (stereo not drawn),i
Cc1ccccc1-n1nc2c(c1NC(=O)c1ccc(C(C)(C)C)cc1)CS(=O)C2 (stereo not drawn),i
COc1ccccc1NC1=CC(=NS(=O)(=O)c2ccc(Cl)cc2)c2ccccc2C1=O,95%*
O=C(CSc1n[nH]c(-c2ccco2)n1)c1ccc(F)cc1,i
CN1CCN(S(=O)(=O)c2ccccc2[N+](=O)[O-])CC1,i
CCOc1ccc(NC(=O)c2cnc3n(c2=O)CCS3)cc1,i
CCOC(=O)CN(Cc1ccc(F)cc1)S(=O)(=O)c1ccc(C(C)C)cc1,i
Cc1nc(C2CCNCC2)cc(N2CCC(C(=O)NCc3ccccn3)CC2)n1,i
O=C(O)c1cccc(CC2CCN(Cc3ccncc3)CC2)c1,i
COc1cc([N+](=O)[O-])ccc1-c1ccc(/C=C2\C(=O)ON=C2c2ccccc2)o1,34%*
COc1ccc(-c2cc(C(=O)Nc3sc4c(c3C(N)=O)CCC(C)C4)no2)cc1OC (stereo not drawn),i
CCC(C)NC(=O)C1CCN(C(=O)c2ccccc2Cl)CC1 (stereo not drawn),i
O=C(Cc1c(C(=O)O)[nH]c2ccc(Cl)cc12)NCCCN1CCN(c2ccc(F)cc2)CC1,i
Cc1cc(Cl)ccc1OCC(=O)Nc1ccc(NC(=O)c2ccco2)cc1,i
CC1(C)C(=O)N(Cc2ccccc2)c2ccccc2N1Cc1ccccc1,i
SMILES,ST2 inh
CC1(C)CC(=O)C2=C(C1)Nc1cc(C(=O)c3ccccc3)ccc1NC2c1cccnc1 (stereo not drawn),33%*
CN1C(=O)CC(N2CCN(c3ccc(F)cc3)CC2)C1=O (stereo not drawn),i
O=C1S/C(=C\c2ccc(O)cc2)C(=O)N1c1ccc(O)cc1,i
COc1ccc(CNc2ccc3c(c2)ncn3C2CCCCC2)cc1,39%*
COc1cc(/C=C2/SC(=Nc3ccccc3)NC2=O)cc(Cl)c1O,42%*
COc1ccc(C(=O)Nc2nc3c(s2)C[C@@H]2[C@](C)(CO)[C@H](O)CC[C@@]2(C)[C@@H]3CC(=O)N2CCC(C(N)=O)CC2)cc1,i
O=C(Nc1ccccc1F)C1c2ccccc2C(=O)N2CCc3ccccc3C12 (stereo not drawn),i
Cc1cccc(OCC(=O)Nc2ccc(N3CCCC3)cc2)c1C,66%*
CC1=C(C(N)=O)C(c2ccncc2)n2nc(SCc3ccccc3F)nc2N1 (stereo not drawn),i
CCCSc1ncc(CN2CCCn3cncc3C2)cn1,i
O=C(CCCn1c(=O)[nH]c2ccsc2c1=O)NCCc1ccc(Cl)cc1,i
O=[N+]([O-])c1ccc2nn(-c3ccccc3)nc2c1,i
O=C(c1cc(-c2ccc(Br)cc2)on1)N1CCCc2ccccc21,i
COc1ccc(/C=C2/C(=O)N(c3ccc(Cl)c(Cl)c3)N=C2C)cc1OC,65%*
CC1(C)Cc2c(cnn2-c2ccccc2)C(NC(=O)CN2CCOc3ccccc3C2)C1 (stereo not drawn),i
CC(=O)N1c2c(cc(Br)cc2S(=O)(=O)NC2CCCc3ccccc32)CC1C (stereo not drawn),i
Cc1cccc(C(=O)N2C(C)CCCC2C)c1 (stereo not drawn),i
CCCCNC(=O)CN1C(=O)/C(=C\c2cccc(Cl)c2)Sc2ccccc21,i
CC1=NN(c2ccc(Cl)c(Cl)c2)C(=O)/C1=C/c1ccc(C)c([N+](=O)[O-])c1,i
Cc1cc(-n2ccnc2C)n2c(nc3ccccc32)c1C#N,i
CN1C(=O)C(O)(CC(=O)c2cccc([N+](=O)[O-])c2)c2ccccc21 (stereo not drawn),i
CCOc1cc(C)c2c(=O)c(Oc3ccccc3)c(C)oc2c1,i
Cc1ccc(N=Cc2c(Nc3cccc(Cl)c3)nc3c(C)cccn3c2=O)cc1,i
O=C(c1ccc(N2CCC(NCC3(N4CCOCC4)CCCC3)CC2)cc1)N1CCCC(O)C1 (stereo not drawn),31%*
Cc1cc(OCC(=O)Nc2ccc(C(N)=O)cc2)cc(C)c1Br,i
SMILES,ST2 inh
CCCOC(=O)C1=C(C)NC2=C(C(=O)C(C(=O)OC)C(C)C2)C1c1ccc(C)s1 (stereo not drawn),i
CC(C)c1[nH]nc2c1C(c1cccc(Cl)c1Cl)C(C#N)=C(N)O2 (stereo not drawn),i
CCc1nc2oc(C(=O)c3ccccc3)c(N)c2c2c1COC(C)(C)C2,40%*!
Cc1ccc(NC(=O)c2cccc(F)c2)cc1[N+](=O)[O-],i
O=[N+]([O-])c1cc2c(cc1CN1CCN(c3ccc(F)cc3)CC1)OCO2,36%*
CCOc1ccc(/C=C(\C#N)c2nc(-c3ccc(OCC)cc3)cs2)cc1,33%*
O=[N+]([O-])c1cccc(CN2CCCCC2CCO)c1 (stereo not drawn),i
Cc1cc(C)c(NS(C)(=O)=O)c(C)c1,i
CC1=C(C(=O)Nc2ccccn2)C(c2ccccc2F)n2ncnc2N1 (stereo not drawn),i
CC(=O)n1cc(/C=C2\N=C(c3ccc(Cl)cc3)OC2=O)c2cc(Br)ccc21,i
CC(=O)Nc1ccc(/C=C2/OC(=O)c3c2cc(C)[nH]c3=O)cc1,46%*
COc1ccc2c(C)c(C(=O)NCC3(O)CCCNCC3)oc2c1 (stereo not drawn),i
CNc1nc(N2CCOC(C(F)(F)F)C2)ncc1F (stereo not drawn),i
CC1=CC(C)(C)N(C(=O)CN2C(=O)c3ccccc3C2=O)c2ccccc21,i
Cc1ccccc1OCCOc1ccc([N+](=O)[O-])cc1/C=C1\C(=O)NN(c2ccccc2)C1=O,35%*
COc1cc2oc(=O)ccc2cc1CC=C(C)C,i
Cc1ccc(N=Cc2c(Nc3ccccc3)nc3c(C)cccn3c2=O)cc1,i
C=CCOc1cccc(C2Nc3ccccc3-c3nnc(SC)nc3O2)c1 (stereo not drawn),i
Cc1cccc(N=Cc2nc(-c3ccc(Br)cc3)oc2O)c1,i
COc1ccc(C(=O)NC[C@H]2O[C@@H](CO)[C@@H](O)[C@H]2N2CCN(c3cccc(C(F)(F)F)c3)CC2)cc1,i
O=C1N=C(N2CCCC2)S/C1=C/c1cccc(O)c1,i
CN(Cc1ccc2ccccc2n1)C(=O)c1ccc(N2CCC(O)CC2)nc1,i

# Assay outcomes (PubChem BioAssay)
